# Source: the supplement of paper PMC10127200
# Counter-ions that a name gives are not always drawn.
# Experiments:
# Assay in all cases: Euclidean distance of Cell Painting phenotypic profile (signed KS, 77 features) to DMSO centroid (dimensionless distance); 5 or 10 uM (library dependent); higher = stronger phenotypic change vs DMSO (phenoactivity)
# Settings in all cases: 48 h
# 786-O = test system: 786-O
# Method in brief: (§1)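 Five cancer lines, together with a healthy fibroblast line, received library compounds for 48 h at a library-dependent 10 or 5 uM and 0.1% DMSO final. Harmony then derived 77 features from confocal 20X images (9 fields/well) of the stained cells, scoring each as a signed Kolmogorov-Smirnov statistic against same-plate vehicle wells. After plate-position correction, correlation weighting and replicate averaging at the top dose, phenoactivity was taken as each profile's Euclidean distance to the median vehicle profile.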
# A549 = test system: A549
# Method in brief: as §1
# DU145 = test system: DU145
# Method in brief: as §1
# FB = test system: FB
# Method in brief: as §1
# HEPG2 = test system: HEPG2
# Method in brief: as §1
# OVCAR4 = test system: OVCAR4
# Method in brief: as §1
SMILES,Euclidean distance (786-O),Euclidean distance (A549),Euclidean distance (DU145),Euclidean distance (FB),Euclidean distance (HEPG2),Euclidean distance (OVCAR4)
CC(=O)Nc1ccc(NC(=S)NC(=O)c2ccc(C(C)(C)C)cc2)cc1 [Tenovin-1],2.16,1.83,0.772,0.753,1.08,1.03
N[C@@H]1c2cccnc2[C@H](OC(=O)N2CCC(n3c(=O)[nH]c4ncccc43)CC2)CC[C@H]1c1cccc(F)c1F,1.04,0.68,0.986,1.29,0.768,1.31
Cc1nc(=O)c2cc(CN(C)c3ccc(C(=O)N[C@@H](CCC(=O)O)C(=O)O)s3)ccc2[nH]1 [Raltitrexed],1.96,2.87,0.703,0.633,2.39,2.76
N#C[C@@H]1CCCN1C(=O)CNC12CC3CC(CC(O)(C3)C1)C2 [Vildagliptin (LAF-237)],1.09,1.02,1.43,0.918,0.836,1.21
C=CC(=O)Nc1ccc2ncnc(Nc3cccc(Br)c3)c2c1,1.72,2.07,1.78,2.78,1.47,2.99
CCOCc1nc2c(N)nc3ccccc3c2n1CC(C)(C)O [Resiquimod],1.35,1.05,1.47,0.954,0.587,1.19
C[C@@H](c1nc(-c2ccc(C#N)cc2)cs1)[C@](O)(Cn1cncn1)c1cc(F)ccc1F [Isavuconazole],1,1.45,1.02,0.654,1.55,1.43
Cc1cc(O)c(C(=O)N[C@@H](C(=O)N[C@@H]2C(=O)N3C(C(=O)O)=C(CSc4nnnn4C)CS[C@H]23)c2ccc(O)cc2)cn1 [Cefpiramide sodium],0.849,1.35,1.94,1.17,0.51,0.977
CCCCc1nc2cc(/C=C/C(=O)NO)ccc2n1CCN(CC)CC [Pracinostat (SB939)],2.82,4.04,3.89,4.08,3.78,3.46
COc1nccnc1NS(=O)(=O)c1ccc(N)cc1 [Sulfalene(SMPZ)],0.789,1.44,1.18,1.41,0.406,0.917
C#Cc1cccc(Nc2ncnc3cc(OC)c(OCCCCCCC(=O)NO)cc23)c1,3.46,4.62,2.02,3.43,1.85,1.93
C=CC(=O)Nc1cccc(Nc2nc(Nc3ccc(N4CCN(C(C)=O)CC4)cc3OC)ncc2C(F)(F)F)c1,1.04,0.866,0.799,1.01,0.62,0.883
CN1C(=O)[C@@H](NC(=O)c2n[nH]c(Cc3ccccc3)n2)COc2ccccc21,0.778,1.15,1.8,1.02,0.727,1.12
Nc1nc(/C(=C/CC(=O)O)C(=O)N[C@@H]2C(=O)N3C(C(=O)O)=CCS[C@H]23)cs1 [Ceftibuten dihydrate],1.22,0.568,1.24,1.2,1.17,0.987
CN(C)CCCCC(=O)Nc1ccc(NC(=S)NC(=O)c2ccc(C(C)(C)C)cc2)cc1 [Tenovin-6],2.9,3.08,1.61,3.01,3.46,1.95
CC1C(=O)OC2C(O)C34C5CC(C(C)(C)C)C36C(OC(=O)C6O)OC4(C(=O)O5)C12O (stereo not drawn) [Ginkgolide B],0.999,1.63,0.921,1.25,2.11,1.3
CCc1nc2c(C)cc(N3CCN(CC(=O)N4CC(O)C4)CC3)cn2c1N(C)c1nc(-c2ccc(F)cc2)c(C#N)s1 [Ziritaxestat (GLPG1690)],1.57,1.31,0.685,2.02,1.42,1.68
CC(=O)[C@H]1CC[C@H]2[C@@H]3C=CC4=CC(=O)CC[C@@]4(C)[C@@H]3CC[C@]12C [Dydrogesterone],0.672,0.859,0.732,1.15,1.01,0.899
CC(C(=O)O)c1ccc(C(=O)c2cccs2)cc1 (stereo not drawn) [Suprofen],1.32,0.825,0.656,0.981,2.04,1.01
O=C1NC(=O)/C(=C/c2cccc(C(F)(F)F)c2)S1,1.83,1.41,0.82,1.49,0.755,0.797
CCC(C(=O)O)c1ccc(N2Cc3ccccc3C2=O)cc1 (stereo not drawn) [Indobufen],0.947,0.717,1.19,1.01,0.618,1.31
CCCC(=O)O[C@]1(C(=O)CCl)[C@H](C)C[C@@H]2[C@@H]3CCC4=CC(=O)C=C[C@]4(C)[C@]3(F)C(=O)C[C@@]21C [clobetasone butyrate],1.53,2.42,3.28,1.92,1.73,2.23
C[C@H](CCC(=O)O)[C@H]1CC[C@H]2[C@@H]3CC[C@@H]4C[C@H](O)CC[C@]4(C)[C@H]3C[C@H](O)[C@]12C [Deoxycholic acid],0.886,0.94,0.997,0.74,0.87,1.36
CO/N=C(\C(=O)N[C@@H]1C(=O)N2C(C(=O)O)=C(COC(C)=O)CS[C@H]12)c1csc(N)n1 [Cefotaxime],1.26,0.798,0.573,0.69,0.777,0.905

SMILES,Euclidean distance (786-O),Euclidean distance (A549),Euclidean distance (DU145),Euclidean distance (FB),Euclidean distance (HEPG2),Euclidean distance (OVCAR4)
COc1cc2ncnc(Nc3ccc(O)c(Br)c3)c2cc1OC,1.36,1.35,1.92,1.7,1.64,0.933
CS(=O)(=O)Nc1cc2occ(NC=O)c(=O)c2cc1Oc1ccccc1 [Iguratimod],0.942,0.587,2.23,1.05,0.878,0.85
CNCCc1ccccn1 [Betahistine],1.31,0.763,0.72,1.01,0.628,0.854
CC(=O)O[C@]1(C(C)=O)CC[C@H]2[C@@H]3C=C(Cl)C4=CC(=O)CC[C@]4(C)[C@H]3CC[C@@]21C [Chlormadinone acetate],1.27,1.1,1.72,1.26,0.98,0.962
Nc1ccn([C@@H]2O[C@H](CO)[C@@H](O)[C@H]2O)c(=O)n1 [Cytidine],1.92,0.659,1.04,0.943,1.9,1
CN(C)N(C)C(=O)[C@@]1(Cc2ccccc2)CCCN(C(=O)[C@@H](Cc2c[nH]c3ccccc23)NC(=O)C(C)(C)N)C1 [Anamorelin],1.33,0.796,0.841,1.59,0.82,0.802
Cc1nnc(SCC2=C(C(=O)O)N3C(=O)[C@@H](NC(=O)Cn4cnnn4)[C@H]3SC2)s1 [Cefazolin Sodium],0.929,0.587,0.958,0.961,1.06,1.27
c1ccc(NCc2ccc(CNc3ccccn3)cc2)nc1,0.787,1.08,0.956,1.09,0.936,1.15
O=C(O[C@@H]1C[C@@H]2C[C@H]3C[C@H](C1)N2CC3=O)c1c[nH]c2ccccc12 [Dolasetron Mesylate],1.12,0.793,0.963,1.17,0.558,1.22
CC(C)(O)CC(=O)NCCn1ccc2ncnc(Nc3ccc(Oc4cccc(C(F)(F)F)c4)c(Cl)c3)c21,1.98,2.02,1.57,1.52,1,1.73
NCCOB(c1ccccc1)c1ccccc1 [2-Aminoethyl Diphenylborinate (2-APB)],1.61,0.835,1,0.968,0.822,1.13
CC1=C(C(=O)OCCN(Cc2ccccc2)c2ccccc2)C(c2cccc([N+](=O)[O-])c2)C(P2(=O)OCC(C)(C)CO2)=C(C)N1 (stereo not drawn) [Efonidipine],1.73,1.93,1.02,0.739,0.968,0.999
Nc1c(Br)cc(Br)cc1CN[C@H]1CC[C@H](O)CC1 [Ambroxol],1.17,0.59,0.867,0.611,0.645,0.78
COc1ccc(C2=N[C@@H](c3ccc(Cl)cc3)[C@@H](c3ccc(Cl)cc3)N2C(=O)N2CCNC(=O)C2)c(OC(C)C)c1 [Nutlin-3],1.4,3.54,1.03,2.68,2.58,1.17
COc1ccc(-c2cc(=S)ss2)cc1 [Anethole trithione],1.49,1.04,1.18,1.03,0.61,1.06
Nc1nc(=O)[nH]cc1F [Flucytosine],1.25,1.12,0.998,1.16,0.392,0.975
Clc1ccc(C(Cn2ccnc2)OCc2csc3c(Cl)cccc23)c(Cl)c1 (stereo not drawn) [Sertaconazole nitrate],1.47,1.42,1.2,1.26,0.627,1.61
CN[C@@H]1[C@@H](O)[C@@H](O[C@@H]2[C@@H](O)[C@H](O[C@H]3O[C@H](CN)[C@@H](O)[C@H](O)[C@H]3O)[C@@H](N)C[C@H]2NC(=O)[C@@H](O)CN)OC[C@]1(C)O [Isepamicin Sulphate],1.12,0.946,0.819,1.14,0.94,1.65
OCC(O)CN1CCN(c2ccccc2)CC1 (stereo not drawn) [Dropropizine],1.11,1.8,1.39,1.1,0.735,1.98
C=C1CC[C@H](O)C/C1=C/C=C1\CCC[C@]2(C)[C@@H]([C@H](C)/C=C/[C@H](C)C(C)C)CC[C@@H]12 [Vitamin D2],2.59,0.759,5.76,1.38,2.02,2.05
CCc1cc2c(cc1CC)CC(NC[C@H](O)c1ccc(O)c3[nH]c(=O)ccc13)C2 [Indacaterol Maleate],0.915,0.63,1.14,1.67,0.818,1.02
C[C@H]1C[C@H]2[C@@H]3CCC4=CC(=O)C=C[C@]4(C)[C@@]3(F)[C@@H](O)C[C@]2(C)[C@@]1(O)C(=O)CO [Betamethasone],1.28,2.01,2.37,1.68,0.663,2
C=CC(=O)Nc1cc(Nc2nccc(-c3cn(C)c4ccccc34)n2)c(OC)cc1N(C)CCN(C)C [Osimertinib mesylate],4.85,4.05,2.93,5.59,5.06,4.46
Oc1ccc(-c2nc(-c3ccc(F)cc3)c(-c3ccncc3)[nH]2)cc1,1.58,0.841,1.39,1.38,2.99,2.17
